TAR Tat displ – HIV-1 TAR-Tat binding disruption | 0.6% of 100,000 active | z-score (no concentration beside the values) | AID 1259389 | HIV-1 TAR RNA, Tat peptide displacement FRET; active compounds read high; active means z-score of 3 or more in at least 2 runs
CDC25B-CDK2 inh – human CDC25B-CDK2/CyclinA binding inhibition; P30305+P24941; HTRF CDC25B-CDK2/CyclinA binding, anti-His/anti-Flag; active compounds read high; z-score (no concentration beside the values); 0.72% of 94,000 active; AID 1259370; in the data active means z-score above about 3.2
The depositor's hits bear a star; . = not tested or not shown. Compounds with a hit are over-represented: about 0.86% of the library has one in this group of screens.

SMILES	TAR Tat displ	CDC25B-CDK2 inh
CCOC(=O)c1cc(-c2ccc(S(=O)(=O)N(C)C3CCCCC3)s2)on1	-0.79	.
O=c1[nH]c(SCc2ccc(Br)cc2)nc2c1CCC2	0.85	0
C/C(=C\c1ccccc1)c1nnc2[nH]c(=O)n(C)c(=O)c2n1	19*	-0.65
COc1ccc(Nc2ncnc3sc(C(=O)O)c(C)c23)c(OC)c1	2.3	.
Cc1ccc(-c2n[nH]c3c2cnc2cc4c(cc23)OCCO4)cc1	-0.73	.
CCn1c2ccccc2c2cc(CN3CCN(S(C)(=O)=O)CC3)ccc21	0	0.07
CCOC(=O)c1c(N)sc(SSc2sc(N)c(C(=O)OCC)c2C)c1C	.	4.4*
COc1ccc2c(c1)oc(=O)c1ccccc12	0.03	-1.7
Cc1ccc(C)c(Cn2ncn3c(cc4cc(C)ccc43)c2=O)c1	1.4	-2.9
CCOc1cc(C2C3=C(CCCC3=O)NC3=C2C(=O)CCC3)cc(Cl)c1O	0.23	16*
CCn1c(SCC(=O)Nc2nc(C)cs2)nnc1-c1cc2ccccc2o1	5.3*	.
CC1(C)Cc2c(C#N)c(SCC(N)=O)nc(N3CCOCC3)c2CO1	-0.6	-2.5
O=C(Nc1nnc(-c2ccco2)s1)C(=O)c1c[nH]c2ccccc12	17*	-2.1
COc1ccc(Br)cc1CNC(=O)Cn1nc(C)n2c(cc3occc32)c1=O	1.1	12*
O=C(O)CCc1nnc2ccc(NCc3ccc(Cl)cc3)nn12	0.61	2.1
COc1ccc(Nc2ncccc2N)cc1	-1.7	13*
Cc1ccc2nc3c(N)c(Cl)cc4c3c(c2c1)-c1ccccc1C4=O	.	-2.5
CCn1c2ccccc2c2cc(CN3CCN(Cc4cccc(OC)c4)CC3)ccc21	.	6.7*
N#CC1=C2SCN(Cc3ccco3)CN2C(=O)CC1c1ccc(F)cc1 (stereo not drawn)	-1.5	6*
Nc1ncc(S(=O)(=O)O)s1	.	-0.5
O=C1CC(c2nc3ccccc3n2Cc2ccc(F)cc2)CN1Cc1ccccc1 (stereo not drawn)	-0.72	-1.9
Cc1ccc(-n2c(C)c(C)c3c2ncn2nc(-c4ccco4)nc32)cc1C	2	-0.41
Cc1ccc2oc(-c3cc(NC(=O)C(c4ccccc4)c4ccccc4)ccc3O)nc2c1	.	-4.8
CCCCn1nnc(NCc2ccc(Br)cc2)n1	1.6	.
CC(C)c1ccc(OCc2cc(=O)n3ccsc3n2)cc1	0.51	-1.3
SMILES	TAR Tat displ	CDC25B-CDK2 inh
Cc1c(N(Cc2c(F)cccc2Cl)S(C)(=O)=O)c(=O)n(-c2ccccc2)n1C	2	.
O=C(O[C@@H]1Cc2c(O)cc(O)cc2O[C@@H]1c1cc(=O)c(O)c2c(O)c(O)cc([C@H]3Oc4cc(O)cc(O)c4C[C@H]3O)c2c1)c1cc(O)c(O)c(O)c1	30*	.
COc1c(Cl)c(C)c2c(c1Cl)OC(=O)c1c(C)c(Cl)c(O)c(Cl)c1O2	30*	.
CC1=C(c2ccc(C)c(C)c2)S(=O)(=O)N=C1Nc1ccc(F)cc1C	1	-1.2
CCOC(=O)C(C)Sc1nnc(CSc2nc(C)cc(C)n2)n1-c1ccccc1 (stereo not drawn)	-0.18	-1.9
O=C1c2cc([N+](=O)[O-])ccc2-c2ccc([N+](=O)[O-])cc21	.	0.65
CCN(CC)c1ccc(NC(=O)CCc2c(C)nc3c4c(C)cc(C)nc4nn3c2C)c(C)c1	6.4*	-0.09
C=CCN(C(=O)Cn1c(C(=O)OC)cc2sc(C)cc21)c1ccccc1	0.07	-1.5
CC1(C)CC(=O)C2=C(C1)Nc1ccccc1NC2c1ccccc1F (stereo not drawn)	-14	-1
CCOC(=O)C1=C(C(=O)OCC)SC(=C2C(=S)C(C)(C)Nc3cc(C)ccc32)S1	-0.02	17*
CCSCCOC(=O)c1[nH]c2c(c1C)C(=O)CC(c1ccc(F)cc1)C2 (stereo not drawn)	0.91	-0.53
Cc1ccc(-c2noc(C(C)NS(=O)(=O)c3ccc(Br)cc3)n2)cc1 (stereo not drawn)	1.2	-0.87
Cc1c(C(=O)O)sc2ncnc(NC3CC3)c12	0.22	.
Nc1ccc2nc(SCC(=O)c3ccc(-c4ccccc4)cc3)sc2c1	.	17*
O=C(Oc1ccc(F)cc1)c1cc(-c2cccs2)on1	0.83	-0.36
O=C1CCCC2=C1C(c1cccs1)n1c(nc3ccccc31)N2 (stereo not drawn)	.	-0.51
COc1ccc2c(c1)Cc1sc(NC(=O)c3ccc(Br)cc3)nc1-2	-1.7	18*
BrC=C=CCN(CC=C=CBr)Cc1ccccc1	.	4.3*
CCc1nnc(NC(=O)C(=O)c2cc(C)n(-c3ccc(F)cc3)c2C)s1	2.3	-2.8
COc1ccc(S(=O)(=O)c2cnc3cc(OC)c(OC)cc3c2N2CCCCC2)cc1	1.6	-2
Cc1ccc(-c2nn3c(-c4ccncc4)nnc3s2)cc1	0.06	-3.1
CC(C)(CO)NCc1cc(Br)ccc1OCc1ccccc1	-0.65	0.31
O=C(Nc1nn2c(-c3ccccc3)nnc2s1)c1ccco1	17*	-1.9
Cc1nn2c(=O)cc(CSc3ccccc3NC(=O)c3ccco3)nc2s1	-0.08	.
COc1ccc(Nc2ncc3c(n2)CCNC3)c(OC)c1	0.55	-0.43
SMILES	TAR Tat displ	CDC25B-CDK2 inh
COc1ccc(Cl)cc1N1C(=O)C2CCCN2C1c1cccc(Cl)c1 (stereo not drawn)	-0.74	-0.51
CC1(C(=O)NC2CCCCC2)Cn2c(cc3occc32)C(=O)N1C1CCCCC1 (stereo not drawn)	2.2	.
NC(=O)c1cccc2c1NC(C(=O)O)C1CC=CC21 (stereo not drawn)	27*	0.33
O=C1c2ccccc2-c2onc3c(N4CCN(C(=O)c5ccco5)CC4)cc(NCCO)c1c23	7.4*	0.78
Cc1c([N+](=O)[O-])sc2nc[nH]c(=O)c12	11*	-0.33
CC1CC(=O)Nc2cc(S(=O)(=O)Nc3cccc(Cl)c3)ccc2S1 (stereo not drawn)	1.4	.
Brc1ccc(C(c2c[nH]c3ccccc23)c2c[nH]c3ccccc23)s1	.	16*
Cc1cc(-c2ccccc2)c2c(n1)sc1c(O)cc(=O)[nH]c12	-1.1	-1.6
COc1ccc(-c2nc(SCC(=O)NC(C)(C)C)n3[nH]c(=O)cc3n2)cc1	1.5	.
CC(N)=NCCCC[C@@H](N)C(=O)O	.	0.56
O=C(NCCN1CCN(c2ccccc2)CC1)Nc1ccc(F)cc1F	7.7*	-2
CC1CCN(C(=O)CSc2nc(-c3ccc(F)cc3)nc3cc(=O)[nH]n23)CC1	0.5	.
O=C(c1cccc2ccccc12)N1CCN(C2=NS(=O)(=O)c3ccccc32)CC1	.	0.7
COc1cc(C2C(C#N)=C(N)OC3=C2C(=O)CC(C)(C)C3)ccc1OC(C)=O (stereo not drawn)	.	-1.6
O=C(NCc1ccco1)c1ccc2cn[nH]c2c1	-2.2	.
Cc1ccc(C)c(N2CCN(c3c(-c4ccc(C)c(C)c4)c(=O)c3=O)CC2)c1	13*	.
CCNc1cc(N2CCCC(C)C2)c2noc3c2c1C(=O)c1ccccc1-3 (stereo not drawn)	4.5*	-0.57

Screening results: PubChem BioAssay, Center for Chemical Genomics, University of Michigan
